Assay results from PubChem BioAssay AID1159580 (chemical genetic matrix, 2015).
The campaign covered roughly 5,500 compounds. About 2,000 (36%) were called active. Roughly 18% stayed inconclusive and do not appear here. No stated cut-off is given here; in the data, active means normalized growth mostly below about 0.91 (no sharp cut-off); inconclusive means no clear call, values can overlap the other calls; inactive means mostly above about 0.92. This is one part of the list.

Test: chemical genetic growth profiling, strain panel (AID 1159580);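 further: tested at 20 µM; growth read once vehicle control cultures reached saturation at 30 °C; 1 = growth at the plate median or of vehicle wells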
Conditions: growth OD

Measured: normalized growth

COc1ccc2c(c1OC)C(=O)O[C@@H]2[C@H]1c2cc3c(cc2CCN1C)OCO3
inactive: S. cerevisiae deletion strains, locus YJR075W, strain HOC1, stronger effect = lower value 1.02 | S. cerevisiae deletion strains, locus YKL009W, strain mrt4, stronger effect = lower value 1.03 | S. cerevisiae deletion strains, locus YKL068W, stronger effect = lower value 1.02 | S. cerevisiae deletion strains, locus YKL085W, strain MDH1 (second series), stronger effect = lower value 1.04 | S. cerevisiae deletion strains, locus YKL085W, strain MDH1, stronger effect = lower value 1.04 | S. cerevisiae deletion strains, locus YKL160W, strain elf1, stronger effect = lower value 0.974 | S. cerevisiae deletion strains, locus YKL190W, strain CNB1, stronger effect = lower value 1.02 | S. cerevisiae deletion strains, locus YKR001C, strain vps1, stronger effect = lower value 1.03 | S. cerevisiae deletion strains, locus YKR026C, strain gcn3, stronger effect = lower value 0.998 | S. cerevisiae deletion strains, locus YKR091W, strain srl3, stronger effect = lower value 0.997 | S. cerevisiae deletion strains, locus YLL001W, strain dnm1, stronger effect = lower value 0.994 | S. cerevisiae deletion strains, locus YLL026W, stronger effect = lower value 0.992 | S. cerevisiae deletion strains, locus YLL041C, strain sdh2, stronger effect = lower value 1 | S. cerevisiae deletion strains, locus YLR027C, strain aat2, stronger effect = lower value 0.996 | S. cerevisiae deletion strains, locus YLR039C, strain RIC1, stronger effect = lower value 1.07 | S. cerevisiae deletion strains, locus YLR058C, strain SHM2, stronger effect = lower value 1.02 | S. cerevisiae deletion strains, locus YLR102C, strain apc9, stronger effect = lower value 1.01 | S. cerevisiae deletion strains, locus YLR113W, strain HOG1, stronger effect = lower value 0.991 | S. cerevisiae deletion strains, locus YLR221C, strain rsa3, stronger effect = lower value 0.983 | S. cerevisiae deletion strains, locus YLR258W, strain gsy2, stronger effect = lower value 0.988 | S. cerevisiae deletion strains, locus YLR262C, strain YPT6 (second series), stronger effect = lower value 0.98 | S. cerevisiae deletion strains, locus YLR262C, strain YPT6, stronger effect = lower value 1.04 | S. cerevisiae deletion strains, locus YLR268W, strain sec22, stronger effect = lower value 1.01 | S. cerevisiae deletion strains, locus YLR320W, strain mms22, stronger effect = lower value 0.967 | S. cerevisiae deletion strains, locus YLR330W, strain CHS5, stronger effect = lower value 1.02 | S. cerevisiae deletion strains, locus YLR342W, strain FKS1 (second series), stronger effect = lower value 1.06 | S. cerevisiae deletion strains, locus YLR342W, strain FKS1, stronger effect = lower value 0.984 | S. cerevisiae deletion strains, locus YLR357W, strain rsc2, stronger effect = lower value 0.998 | S. cerevisiae deletion strains, locus YLR370C, strain arc18, stronger effect = lower value 1 | S. cerevisiae deletion strains, locus YLR371W, strain rom2, stronger effect = lower value 1.02 | S. cerevisiae deletion strains, locus YLR384C, strain iki3, stronger effect = lower value 0.983 | S. cerevisiae deletion strains, locus YLR418C, strain cdc73, stronger effect = lower value 1.02 | S. cerevisiae deletion strains, locus YML016C, strain PPZ1, stronger effect = lower value 1.01 | S. cerevisiae deletion strains, locus YML032C, strain rad52, stronger effect = lower value 1.03 | S. cerevisiae deletion strains, locus YML120C, strain ndi1, stronger effect = lower value 0.985 | S. cerevisiae deletion strains, locus YML124C, strain tub3, stronger effect = lower value 1.02 | S. cerevisiae deletion strains, locus YMR058W, strain fet3, stronger effect = lower value 0.998 | S. cerevisiae deletion strains, locus YMR078C, strain ctf18, stronger effect = lower value 1.03 | S. cerevisiae deletion strains, locus YMR125W, strain sto1, stronger effect = lower value 0.988 | S. cerevisiae deletion strains, locus YMR129W, stronger effect = lower value 1 | S. cerevisiae deletion strains, locus YMR205C, strain PFK2, stronger effect = lower value 0.971 | S. cerevisiae deletion strains, locus YMR223W, strain ubp8, stronger effect = lower value 1.03 | S. cerevisiae deletion strains, locus YMR231W, strain pep5, stronger effect = lower value 0.993 | S. cerevisiae deletion strains, locus YMR263W, strain SAP30, stronger effect = lower value 1.01 | S. cerevisiae deletion strains, locus YMR307W, strain GAS1, stronger effect = lower value 1.09 | S. cerevisiae deletion strains, locus YNL067W, strain RPL9B, stronger effect = lower value 1.01 | S. cerevisiae deletion strains, locus YNL071W, strain lat1, stronger effect = lower value 0.997 | S. cerevisiae deletion strains, locus YNL128W, strain TEP1, stronger effect = lower value 1.02 | S. cerevisiae deletion strains, locus YNL153C, strain GIM3, stronger effect = lower value 1.01 | S. cerevisiae deletion strains, locus YNL183C, strain NPR1, stronger effect = lower value 0.953 | S. cerevisiae deletion strains, locus YNL209W, strain ssb2, stronger effect = lower value 0.993 | S. cerevisiae deletion strains, locus YNL233W, strain BNI4, stronger effect = lower value 1.02 | S. cerevisiae deletion strains, locus YNL248C, strain rpa49, stronger effect = lower value 0.999 | S. cerevisiae deletion strains, locus YNL250W, strain rad50, stronger effect = lower value 1.02 | S. cerevisiae deletion strains, locus YNL271C, strain bni1, stronger effect = lower value 1.01 | S. cerevisiae deletion strains, locus YNL298W, strain CLA4, stronger effect = lower value 1.03 | S. cerevisiae deletion strains, locus YNL307C, strain MCK1, stronger effect = lower value 1.02 | S. cerevisiae deletion strains, locus YNL322C, strain KRE1 (second series), stronger effect = lower value 0.99 | S. cerevisiae deletion strains, locus YNL322C, strain KRE1, stronger effect = lower value 1.01 | S. cerevisiae deletion strains, locus YNR049C, strain mso1, stronger effect = lower value 0.996 | S. cerevisiae deletion strains, locus YNR052C, strain pop2, stronger effect = lower value 1.02 | S. cerevisiae deletion strains, locus YOL006C, strain TOP1, stronger effect = lower value 1.04 | S. cerevisiae deletion strains, locus YOL012C, strain htz1 1.03 | S. cerevisiae deletion strains, locus YOL147C, strain pex11, stronger effect = lower value 1.02 | S. cerevisiae deletion strains, locus YOR001W, strain rrp6, stronger effect = lower value 0.998 | S. cerevisiae deletion strains, locus YOR061W, strain CKA2, stronger effect = lower value 1.02 | S. cerevisiae deletion strains, locus YOR069W, strain VPS5, stronger effect = lower value 1.02 | S. cerevisiae deletion strains, locus YOR070C, strain gyp1, stronger effect = lower value 0.984 | S. cerevisiae deletion strains, locus YOR080W, strain dia2, stronger effect = lower value 0.987 | S. cerevisiae deletion strains, locus YOR083W, strain WHI5, stronger effect = lower value 0.985 | S. cerevisiae deletion strains, locus YOR106W, strain vam3, stronger effect = lower value 0.972 | S. cerevisiae deletion strains, locus YOR136W, strain idh2, stronger effect = lower value 1.02 | S. cerevisiae deletion strains, locus YOR144C, strain elg1, stronger effect = lower value 1.02 | S. cerevisiae deletion strains, locus YOR184W, strain ser1, stronger effect = lower value 1.04 | S. cerevisiae deletion strains, locus YOR231W, strain MKK1, stronger effect = lower value 0.994 | S. cerevisiae deletion strains, locus YOR265W, strain rbl2, stronger effect = lower value 0.996 | S. cerevisiae deletion strains, locus YOR270C, strain vph1, stronger effect = lower value 1.01 | S. cerevisiae deletion strains, locus YOR290C, strain snf2, stronger effect = lower value 0.989 | S. cerevisiae deletion strains, locus YOR316C, strain cot1, stronger effect = lower value 1.02 | S. cerevisiae deletion strains, locus YPL051W, strain arl3, stronger effect = lower value 0.976 | S. cerevisiae deletion strains, locus YPL055C, strain LGE1, stronger effect = lower value 1.03 | S. cerevisiae deletion strains, locus YPL078C, strain atp4, stronger effect = lower value 1 | S. cerevisiae deletion strains, locus YPL106C, strain sse1, stronger effect = lower value 0.976 | S. cerevisiae deletion strains, locus YPL240C, strain hsp82, stronger effect = lower value 0.995 | S. cerevisiae deletion strains, locus YPL241C, strain CIN2, stronger effect = lower value 1.01 | S. cerevisiae deletion strains, locus YPL256C, strain CLN2, stronger effect = lower value 0.971 | S. cerevisiae deletion strains, locus YPR119W, strain clb2, stronger effect = lower value 1.02 | S. cerevisiae deletion strains, locus YPR141C, strain kar3, stronger effect = lower value 1.03 | S. cerevisiae deletion strains, locus YPR163C, strain tif3, stronger effect = lower value 1.03 | S. cerevisiae deletion strains, locus YPR167C, strain met16, stronger effect = lower value 1.02 | S. cerevisiae deletion strains, strain wtn01, stronger effect = lower value 1.02 | S. cerevisiae strains, strain wild type, stronger effect = lower value 1.01
